Results reported in PubChem BioAssay AID1159580 (chemical genetic matrix, 2015).
Hit rate of the full screen: of about 5,500 compounds, about 2,000 (36%) were called active. Another 18% or so got no clear call; they are omitted. Rule as the data show it: active = normalized growth mostly below about 0.91 (no sharp cut-off); inconclusive = no clear call, values can overlap the other calls; inactive = mostly above about 0.92. The list shows a part of the results.

Assay: chemical genetic growth profiling, strain panel (AID 1159580);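 also: tested at 20 µM; growth read once vehicle control cultures reached saturation at 30 °C; 1 = growth at the plate median or of vehicle wells; lower values mean less growth of the strain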
Details: S. cerevisiae deletion strains, growth OD

Measured: normalized growth

CC12CCC(O)CC1CCc1ccccc12 (configuration not stated)
active: locus YDR392W, strain spt3, stronger effect = lower value 0.634 | locus YLR262C, strain YPT6 (second series), stronger effect = lower value 0.826
inactive: locus YAL021C, strain ccr4, stronger effect = lower value 0.993 | locus YAL026C, strain drs2, stronger effect = lower value 0.972 | locus YAL030W, strain snc1, stronger effect = lower value 0.982 | locus YBL061C, strain skt5, stronger effect = lower value 0.967 | locus YBR009C, strain hhf1, stronger effect = lower value 0.932 | locus YBR023C, strain chs3, stronger effect = lower value 0.967 | locus YBR171W, strain sec66, stronger effect = lower value 0.938 | locus YBR231C, strain swc5, stronger effect = lower value 0.998 | locus YBR279W, strain paf1, stronger effect = lower value 0.981 | locus YCL011C, strain gbp2, stronger effect = lower value 0.981 | locus YCL016C, strain dcc1, stronger effect = lower value 0.977 | locus YCL061C, strain MRC1, stronger effect = lower value 0.967 | locus YCL069W, strain vba3, stronger effect = lower value 0.974 | locus YCR088W, strain abp1, stronger effect = lower value 0.978 | locus YDL005C, strain med2, stronger effect = lower value 0.97 | locus YDL040C, strain nat1, stronger effect = lower value 0.979 | locus YDR001C, strain nth1, stronger effect = lower value 0.971 | locus YDR069C, strain doa4, stronger effect = lower value 0.984 | locus YDR137W, strain rgp1, stronger effect = lower value 0.871 | locus YDR159W, strain sac3, stronger effect = lower value 0.936 | locus YDR195W, strain ref2 1 | locus YDR297W, strain sur2, stronger effect = lower value 0.971 | locus YDR334W, strain swr1, stronger effect = lower value 0.989 | locus YDR335W, strain msn5, stronger effect = lower value 0.972 | locus YEL003W, strain gim4, stronger effect = lower value 0.96 | locus YEL037C, strain rad23, stronger effect = lower value 0.98 | locus YEL061C, strain CIN8 (second series), stronger effect = lower value 0.964 | locus YER015W, strain faa2, stronger effect = lower value 0.983 | locus YER016W, strain bim1, stronger effect = lower value 0.969 | locus YER111C, strain swi4, stronger effect = lower value 0.96 | locus YER155C, strain BEM2 (second series), stronger effect = lower value 0.944 | locus YFR010W, strain ubp6, stronger effect = lower value 0.979 | locus YGL167C, strain pmr1, stronger effect = lower value 0.962 | locus YGL173C, strain kem1, stronger effect = lower value 0.957 | locus YGL227W, strain vid30, stronger effect = lower value 0.961 | locus YGL240W, strain doc1, stronger effect = lower value 0.901 | locus YGL253W, strain hxk2, stronger effect = lower value 0.969 | locus YHR013C, strain ard1, stronger effect = lower value 0.974 | locus YHR027C, strain rpn1, stronger effect = lower value 0.991 | locus YHR142W, strain chs7, stronger effect = lower value 0.973 | locus YJL092W, strain hpr5, stronger effect = lower value 0.983 | locus YJL095W, strain BCK1 (second series), stronger effect = lower value 0.99 | locus YJL115W, strain asf1, stronger effect = lower value 0.977 | locus YJL129C, strain trk1, stronger effect = lower value 0.92 | locus YJL154C, strain vps35, stronger effect = lower value 0.99 | locus YJL164C, strain tpk1, stronger effect = lower value 0.968 | locus YJL166W, strain qcr8, stronger effect = lower value 0.946 | locus YJL187C, strain SWE1, stronger effect = lower value 0.971 | locus YKL160W, strain elf1, stronger effect = lower value 0.993 | locus YKR026C, strain gcn3, stronger effect = lower value 0.954 | locus YKR091W, strain srl3, stronger effect = lower value 0.969 | locus YLL001W, strain dnm1, stronger effect = lower value 0.991 | locus YLL026W, stronger effect = lower value 0.982 | locus YLL041C, strain sdh2, stronger effect = lower value 0.974 | locus YLR027C, strain aat2, stronger effect = lower value 0.984 | locus YLR221C, strain rsa3, stronger effect = lower value 0.98 | locus YLR258W, strain gsy2, stronger effect = lower value 0.968 | locus YLR320W, strain mms22, stronger effect = lower value 0.906 | locus YLR342W, strain FKS1, stronger effect = lower value 0.965 | locus YLR357W, strain rsc2, stronger effect = lower value 0.935 | locus YLR370C, strain arc18, stronger effect = lower value 0.969 | locus YLR384C, strain iki3, stronger effect = lower value 0.993 | locus YML120C, strain ndi1, stronger effect = lower value 0.955 | locus YMR058W, strain fet3, stronger effect = lower value 0.97 | locus YMR125W, strain sto1, stronger effect = lower value 1 | locus YMR129W, stronger effect = lower value 0.961 | locus YMR205C, strain PFK2, stronger effect = lower value 0.902 | locus YMR231W, strain pep5, stronger effect = lower value 0.988 | locus YNL071W, strain lat1, stronger effect = lower value 0.959 | locus YNL209W, strain ssb2, stronger effect = lower value 0.988 | locus YNL248C, strain rpa49, stronger effect = lower value 0.985 | locus YNL322C, strain KRE1 (second series), stronger effect = lower value 0.959 | locus YNR049C, strain mso1, stronger effect = lower value 0.971 | locus YOR001W, strain rrp6, stronger effect = lower value 0.967 | locus YOR070C, strain gyp1, stronger effect = lower value 0.973 | locus YOR080W, strain dia2, stronger effect = lower value 0.968 | locus YOR083W, strain WHI5, stronger effect = lower value 0.99 | locus YOR106W, strain vam3, stronger effect = lower value 0.966 | locus YOR265W, strain rbl2, stronger effect = lower value 0.992 | locus YOR270C, strain vph1, stronger effect = lower value 0.94 | locus YOR290C, strain snf2, stronger effect = lower value 0.898 | locus YPL051W, strain arl3, stronger effect = lower value 0.986 | locus YPL078C, strain atp4, stronger effect = lower value 0.973 | locus YPL106C, strain sse1, stronger effect = lower value 1.01 | locus YPL240C, strain hsp82, stronger effect = lower value 0.991
